# Assay outcomes from PubChem BioAssay.
# SENP8 block-1 = SENP8 protease inhibitors, primary screen, biochemical, luminescence; purified SENP8, Z-RLRGG-aminoluciferin cleavage; inhibition, % at 10 µM; 1.2% of 330,000 active; AID 2540, 2010; in the data active = inhibition above about 50%
# SENP7 inh = SENP7 protease inhibitors, primary screen, biochemical, luminescence, uHTS | recombinant SENP7, Z-RLRGG-aminoluciferin luminescence, 40 min | inhibition, % at 5 µM | Sentrin-specific protease 7 (Homo sapiens), Q9BQF6 | 1.5% of 330,000 active;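 active = inhibition above about 50% at the single test dose, limit read from the data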;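 note: plate controls were DMSO with enzyme for no effect and no enzyme buffer wells for full effect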
# SENP6 block = SENP6 protease inhibitors, primary screen, biochemical, luminescence, uHTS; Sentrin-specific protease 6 (Homo sapiens), Q9GZR1; Recombinant SENP6 catalytic domain, aminoluciferin luminescence; inhibition, % at 10 µM; 1.8% of 330,000 active; AID 2599, 2010;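 active = inhibition above about 50% at the single tested dose, limit read from the data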;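 note: plate controls were DMSO wells with enzyme for no effect and DMSO wells lacking enzyme for full effect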
# HSP90 inh = HSP90 inhibitors, primary screen, cell lysate, luminescence; 0.91% of 290,000 active; AID 1789, 2009; inhibition, % at 5.6 µM; Rabbit reticulocyte lysate, luciferase refolding luminescence, 3 h; Heat shock protein HSP 90 (rabbit reticulocyte lysate; luciferase refolding);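 active = inhibition above the screen-wide mean plus 3 SD, computed separately per campaign, cut at about 16% in these data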;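 note: 0% = DMSO wells and 100% = 60 µM geldanamycin wells; inhibitors lower the luminescence because luciferase stays unfolded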
# SENP8 block-2 = human SENP8 protease inhibitors, primary screen, biochemical, fluorescence, Nedd8 protein substrate, uHTS; recombinant SENP8; inhibition, % at 20 µM; 0.64% of 360,000 active; AID 602440, 2012; in the data active = inhibition mostly above about 40%, no sharp cut-off; inactive = mostly below about 27%
# HSP90 inh confirm = HSP90 inhibitors, confirmation, cell lysate, luminescence. 64% of 2,300 active. inhibition, % at 5.9 µM. rabbit reticulocyte lysate, luciferase refolding luminescence, 3 h. shares compounds with HSP90 inh; in the data active = inhibition above about 18%;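 note: 0% = vehicle wells and 100% = reference inhibitor wells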
# luciferase ctr = firefly luciferase inhibitors, HSP90 counter-screen, confirmation, artefact control for HSP90 inhibitor project, biochemical, luminescence, triplicate; AID 1847, 2009; inhibition, % at 5.9 µM; 48% of 2,300 active; shares compounds with HSP90 inh; purified native firefly luciferase;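 active = inhibition above the mean inhibition of all tested sample wells plus 3 SD, cut at about 10% in these data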;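 note: 0% = DMSO with luciferase and 100% = wells lacking luciferase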
# Target sequence (P08659 whole entry, looked up): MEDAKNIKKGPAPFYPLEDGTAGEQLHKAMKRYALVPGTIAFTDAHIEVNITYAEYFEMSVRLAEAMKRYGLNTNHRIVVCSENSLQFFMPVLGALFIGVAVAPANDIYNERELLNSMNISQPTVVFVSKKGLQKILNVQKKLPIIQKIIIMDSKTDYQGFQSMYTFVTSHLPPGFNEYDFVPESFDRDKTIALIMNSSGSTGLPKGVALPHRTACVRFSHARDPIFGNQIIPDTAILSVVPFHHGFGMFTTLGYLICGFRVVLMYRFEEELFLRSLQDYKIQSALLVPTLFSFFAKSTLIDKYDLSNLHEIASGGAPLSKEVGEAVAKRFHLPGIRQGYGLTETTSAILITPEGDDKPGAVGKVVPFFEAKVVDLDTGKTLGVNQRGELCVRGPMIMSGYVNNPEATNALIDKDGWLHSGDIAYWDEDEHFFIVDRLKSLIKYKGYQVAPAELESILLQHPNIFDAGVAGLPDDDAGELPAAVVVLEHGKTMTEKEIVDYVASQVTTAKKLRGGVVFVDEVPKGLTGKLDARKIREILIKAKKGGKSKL
# SENP8 conf = SENP8 protease inhibitors, retest, confirmation, biochemical, luminescence, single concentration. shares compounds with SENP7 inh. Recombinant SENP8, Z-RLRGG-aminoluciferin luminescence, 60 min. inhibition, % at 12.5 µM. 40% of 6,200 active. AID 488912, 2010;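 active = mean inhibition across replicates above about 50%, limit read from the data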
# SENP6 conf = SENP6 protease inhibitors, confirmation, biochemical, luminescence, single concentration. shares compounds with SENP7 inh. recombinant SENP6, Z-RLRGG-aminoluciferin luminescence. inhibition, % at 12.5 µM. 58% of 6,200 active
# SENP7 conf = SENP7 protease inhibitors, retest, confirmation, biochemical, luminescence, single concentration; shares compounds with SENP7 inh; recombinant SENP7, Z-RLRGG-aminoluciferin luminescence, 40 min; inhibition, % at 12.5 µM; 69% of 6,200 active; AID 488917, 2010
# Casp3 SENP sel = caspase-3 protease inhibitors, confirmation, selectivity assay for SENP inhibitor project, biochemical, single concentration. shares compounds with SENP7 inh. purified caspase-3, Z-DEVD-aminoluciferin luminescence, 60 min. inhibition, % at 12.5 µM. 60% of 6,200 active;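 active = mean inhibition above about 50%, limit read from the data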;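 note: plate controls were enzyme with DMSO for no effect and wells without caspase-3 for full effect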
# Luc interf = counter-screen for SENP inhibitors: luminescence interference; inhibition, % at 12.5 µM; Pre-incubated SENP8/Z-RLRGG-aminoluciferin, luciferase luminescence interference; shares compounds with SENP7 inh; AID 488919; 39% of 6,200 active;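 active = mean inhibition above about 50% when retested at one dose, limit read from the data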;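 note: plate controls were DMSO wells with completed reaction for no effect and substrate without enzyme for full effect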
# Numbers without * were called inactive; i = inactive; nt = not tested or not shown. Only some compounds are listed: those with a hit (about 2.7% of all), similar ones and a draw of the others.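 Rule for the calls, unless noted: active = mean inhibition above about 50% in the one-dose retest (limit read from the data); inactive = the rest.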
SMILES,SENP8 block-1,SENP7 inh,SENP6 block,HSP90 inh,SENP8 block-2,HSP90 inh confirm,luciferase ctr,SENP8 conf,SENP6 conf,SENP7 conf,Casp3 SENP sel,Luc interf
CC(C)Oc1ccc(C(=O)Nc2nc3ccccc3[nH]2)cc1,97*,100*,97*,83*,0,90*,85*,91*,99*,103*,98*,68*
O=c1c[n+]([O-])c2ccccc2n1OCc1c(F)cccc1F,4,-2,-6,2,-90,nt,nt,nt,nt,nt,nt,nt
Cc1nc(NC(=O)c2ccccc2)sc1-c1csc(NCc2ccco2)n1,48,66*,60*,48*,-43,29*,-13,28,29,36,67*,32
O=C(Nc1ccc2c(c1)OCCO2)c1ccc(Cl)cc1,59*,73*,81*,19*,3,25*,15*,46,75*,92*,76*,14
Cc1cccc(-n2ncc3c(N4CCC5(CC4)OCCO5)ncnc32)c1,-13,-18,-14,nt,8,nt,nt,nt,nt,nt,nt,nt
Cc1cc(C(=O)N/N=C/c2c(C)nn(-c3ccccc3)c2Cl)n[nH]1,-6,-10,-11,1,12,nt,nt,nt,nt,nt,nt,nt
CCCSc1ccc2nc(-c3ccccc3)cn2c1,96*,98*,96*,46*,-356,90*,83*,98*,99*,102*,97*,93*
COCc1nnc(NC(=O)c2cccs2)s1,-11,-4,-14,-3,13,nt,nt,nt,nt,nt,nt,nt
O=C(NN=Cc1c(O)ccc2ccccc12)C1CC1,nt,nt,nt,nt,-5,nt,nt,nt,nt,nt,nt,nt
Cc1cccc(Oc2nc3c(c(=O)n(C)c(=O)n3C)n2C)c1,7,-6,10,-2,5,nt,nt,nt,nt,nt,nt,nt
Cc1ccc(SCc2cn3ccccc3n2)cc1,10,23,21,5,14,nt,nt,nt,nt,nt,nt,nt
Cc1nn(C)c(Oc2cccc(Cl)c2)c1C=O,-17,-3,-16,-1,27,nt,nt,nt,nt,nt,nt,nt
Cc1nn(-c2ccccc2Cl)c(Cl)c1/C=N/Nc1cccc(C(=O)O)c1,97*,95*,97*,33*,-7,61*,77*,99*,101*,103*,91*,98*
COC(=O)c1ccc(NC(=S)Nc2ccccn2)cc1,-5,-8,-14,2,2,nt,nt,nt,nt,nt,nt,nt
Cc1ccc(NS(=O)(=O)c2ccc3c(c2)NC(=O)CO3)cc1C,5,-9,5,0,13,nt,nt,nt,nt,nt,nt,nt
O=C(NCCc1ccccc1F)c1ccc2c(c1)OCCO2,80*,89*,92*,95*,-3,98*,92*,89*,89*,98*,94*,89*
Cc1cc(NCCCn2ccnc2)n2ncc(-c3ccccc3)c2n1,39,55*,67*,34*,-491,62*,56*,53*,52*,82*,60*,46
Cc1cccc(C)c1NC(=O)CN(C)C(=O)Cc1cccc(C(F)(F)F)c1,1,1,-9,-3,10,nt,nt,nt,nt,nt,nt,nt
O=c1c(O)c(-c2cccs2)oc2ccc(Cl)cc12,-6,-3,4,-1,-312,nt,nt,nt,nt,nt,nt,nt
O=c1[nH]c(C2CCN(S(=O)(=O)c3ccc4c(c3)OCCO4)CC2)nc2c1nnn2Cc1ccccc1,-5,-8,-25,9,15,nt,nt,nt,nt,nt,nt,nt
Cc1ccc(-c2nc(C)c(C(=O)O)s2)cc1,93*,98*,95*,75*,-25,85*,17*,99*,100*,103*,92*,98*
O=C(Nc1ccc(N2CCCCC2)cc1)c1ccccn1,95*,100*,101*,92*,1,93*,89*,95*,98*,103*,98*,76*
Cc1ccc2c(c1)sc(=NC(=O)c1cccs1)n2C,95*,100*,93*,28*,-409,84*,80*,29,75*,99*,95*,43
CN=CC1=C(O)c2ccccc2C1=O,2,-4,1,1,2,nt,nt,nt,nt,nt,nt,nt
Cc1oc(-c2ccc3c(c2)OCCO3)cc1C(=O)NCC(=O)O,81*,-6,81*,90*,-14,95*,79*,11,93*,98*,81*,91*
SMILES,SENP8 block-1,SENP7 inh,SENP6 block,HSP90 inh,SENP8 block-2,HSP90 inh confirm,luciferase ctr,SENP8 conf,SENP6 conf,SENP7 conf,Casp3 SENP sel,Luc interf
Cc1ccc(-n2cnc3cc(NCc4cccs4)ccc32)cc1,-5,2,-2,15,-203,nt,nt,nt,nt,nt,nt,nt
C=CCc1ccc(OCCCCOc2ccc(C(=O)O)cc2)c(OC)c1,-8,-9,-5,-1,10,nt,nt,nt,nt,nt,nt,nt
Cc1ccc(C(=O)Nc2ncc(C)s2)s1,45,57*,61*,29*,-9,50*,40*,54*,55*,86*,80*,32
O=C(Nc1ccccc1)Nc1ccc2ncoc2c1,25,62*,0,-3,-10,nt,nt,58*,53*,82*,67*,58*
COc1cc(/C=N/O)ccc1OCc1ccc(C(=O)O)cc1,96*,100*,97*,76*,15,85*,80*,97*,100*,104*,98*,99*
Cc1cc(/C=C2\SC(=O)N(C)C2=O)c(C)n1-c1ccc(O)cc1,16,-1,61*,48*,-93,64*,63*,74*,72*,84*,30,69*
